From the supplement of paper PMC10477191
± gives the standard deviation of the averaged measurements.

tested on: Drosophila ezoana antennal basiconic sensillum ab2; experiment: odor-evoked OSN spike response (post minus pre-stimulus); higher = stronger neuronal excitation; settings: odor dilution: 10^-4
Experimental: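 Single sensillum recordings from antennal basiconic sensilla of D. ezoana. A 500 ms pulse of odorant (10^-4 in mineral oil or DMSO) was delivered; the response is the change in action potential frequency between the 1 s pre- and post-stimulus windows (spikes/s).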

SMILES	odor-evoked OSN spike response [spikes/s]
CC(C)=O [acetone]	73.7 ± 37
